From PubChem BioAssay (NCATS) come the findings set out here.

Unmarked numbers belong to inactive results. Records with an inconclusive call do not appear. The source made the active and inactive calls. Unless noted, calls come from the whole dose curve; as a rule, active = well fitted curve in the direction sought with a large enough effect; inconclusive = small, poorly fitted or top-dose-only effect, or another doubt; inactive = no such curve, though single readings can be large; an effect the other way counts as inactive or inconclusive.

Assay [1] is described as follows: Cell Viability - Hek293 (AID 427;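 active = compounds whose dose-response curve shows a full or clear partial loss of cell viability, called from curve shape rather than a numeric limit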;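 note: potency is the fitted concentration of half-maximal effect; cells exposed to compound for 40 hours at 37 °C before reading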). The following applies: qHTS. In a few lines:
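HEK293 cells in complete medium were exposed to compound for 40 hr at 37 °C, then cellular ATP was read by CellTiter-Glo luminescence. Data were normalized to DMSO (basal) and 100 uM tamoxifen (100% inhibition), and AC50 came from Hill fits.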
A general note: Quantitative high-throughput screening tests each substance at several concentrations.

Assay [2] in a line: Cell Viability - N2a (AID 540).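 For activity change, negative = cytotoxicity: plate controls were DMSO alone for no effect and tamoxifen control for full effect.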 Note: nearly all actives have a fitted effect of over 45% in size. Note: potency is the fitted concentration of half-maximal effect. Conditions: N2a mouse neuroblastoma cell viability; activity change, negative = cytotoxicity: at 92.2 µM (top of the series). In a few lines:
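In this qHTS cytotoxicity screen, ATP-dependent luciferase luminescence reports viable N2a cells after a 40 hr compound exposure in complete culture medium. Potencies are AC50 values from standard Hill equation fits.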

Assay [3] in a line: Cell Viability - NIH 3T3 (AID 541).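 For activity change, negative = cytotoxicity: plate controls were DMSO alone for no effect and tamoxifen positive control for full effect.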 Note: nearly all actives have a fitted effect of over 25% in size. Note: potency is the fitted concentration of half-maximal effect. Conditions: NIH 3T3 cell viability, qHTS; activity change, negative = cytotoxicity: at 92.2 µM (top of the series). In a few lines:
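In this cytotoxicity screen, acute toxicity is scored as an ATP drop measured by CellTiter-Glo in NIH 3T3 fibroblasts following a 40 hr, 37 °C incubation with compound.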

Assay [4] can be described thus: Cell Viability - Renal Proximal Tubule (AID 545). Note: nearly all actives have a fitted effect of over 40% in size. Note: potency is the fitted concentration of half-maximal effect. The following applies: renal proximal tubule cells viability; activity change, negative = cytotoxicity: at 91.7 µM (top of the series) unless noted. In a few lines: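 Luminescent ATP signal (CellTiter-Glo) served as the viability read-out after 40 hr compound exposure of freshly isolated rat proximal tubule cells at 37 °C. Concentration-dependent ATP loss was fitted with the Hill equation to give AC50.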

Assay [5] can be described thus: Cell Viability - Mesenchymal (AID 546).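 Note: cells exposed to compound for 40 hours before reading.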 Note: potency is the fitted concentration of half-maximal effect. Conditions: mesenchymal cells viability, qHTS; activity change, negative = cytotoxicity: at 91.7 µM (top of the series). The gist of the method: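 CellTiter-Glo luminescence (intracellular ATP, 20 min room temperature) after 40 hr compound exposure at 37 °C of 1000 glomerulus-derived human kidney mesenchymal cells/well; AC50 values obtained by fitting qHTS concentration-response data to the Hill equation.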

Assay [6] in a line: Cellular Toxicity (caspase-3) BJ (AID 658). The following applies: BJ fibroblasts, luminescence, normalized: DMSO 0%, staurosporine 100%; series mostly up to 91.7 µM. The gist of the method:
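Caspase-Glo 3/7 luminescence, read 1 hr after reagent at room temperature, in normal BJ fibroblasts exposed 16 hours at 37 °C. AC50 values from Hill-equation concentration-response, scaled between DMSO basal and 10 uM staurosporine as 100%.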

Assay [7] in a line: Cellular Toxicity (caspase-3) MRC-5 (AID 659). Conditions: MRC-5 cells, luminescence, normalized: DMSO 0%, 10 µM staurosporine 100%; series mostly up to 91.7 µM. The gist of the method:
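Luminescent Caspase-Glo 3/7 read-out (1 h, room temperature) after a 16 h, 37 °C compound exposure of MRC-5 lung fibroblasts at 1500 cells/well. Concentration-response AC50 from Hill equation; 0% DMSO, 100% 10 uM staurosporine.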

The nature of assay [8]: Cellular Toxicity (caspase-3) Mesangial (AID 660).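 Note: combined caspase 3 and 7 activity read by Caspase-Glo luminescence; cells exposed to compound for 16 h before the caspase read.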 Note: potency is the fitted concentration of half-maximal effect. The following applies: mesangial cells; Potency: caspase-3 activation; series mostly up to 91.7 µM. The gist of the method: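 AC50 values come from Hill-equation fits of caspase 3/7 activation, measured as Caspase-Glo luminescence in human glomerular mesangial cells exposed to compound for 16 h at 37 °C; 100% set by 100 uM tamoxifen.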

Assay [9] in a line: Cellular Toxicity (caspase-3) Hek293 (AID 664).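 Note: cells exposed to compound for 16 h at 37 °C before readout.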 The following applies: HEK293 caspase-3 activation, DMSO = 0%, 100 µM tamoxifen = 100%; at 92.2 µM (top of the series). The gist of the method: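 Apoptosis readout: Caspase-Glo 3/7 signal in human HEK293 cells following 16-hour compound incubation. Responses scaled between DMSO baseline and 100 uM tamoxifen.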
The nature of assay [10]: Cellular Toxicity (caspase-3) NIH 3T3 (AID 666).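 Note: 0% = DMSO basal and 100% = 100 µM tamoxifen stimulation.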 Conditions: NIH 3T3 caspase-3 activation, apoptosis/toxicity, 0% DMSO, 100% is 100 µM tamoxifen; series mostly up to 92.2 µM. In a few lines: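 Activity: caspase-3/7 induction, NIH 3T3 cells, 16 hr treatment at 37°C, luminescent Caspase-Glo detection; AC50 via Hill equation.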
Assay [11] is described as follows: Cell Viability - LYMP2-003 (AID 965).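 For activity change, negative = cytotoxicity: 0% = DMSO only and full effect = 92 µM tetraoctylammonium bromide.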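 Note: cells exposed to compounds for 24 h before reading; nearly all actives have a fitted effect of over 50% in size.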 Note: potency is the fitted concentration of half-maximal effect. The following applies: LYMP2-003 lymphoblastoid cell viability; series mostly up to 92.2 µM. In a few lines:
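Seed 2500 lymphoblastoid cells/well; incubate 5 hr, 37 C; add compounds; incubate 24 hr, 37 C; add CellTiter-Glo, 30 min RT; read luminescence. AC50 from Hill fit.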

The nature of assay [12]: Cell Viability - LYMP2-015 (AID 971).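 Note: cells exposed to compound for 24 h; nearly all actives have a fitted effect of over 55% in size.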 Note: potency is the fitted concentration of half-maximal effect. The following applies: LYMP2-015 lymphoblastoid cell viability; series mostly up to 92.2 µM. In a few lines: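 AC50 values reflect Hill-model fits of ATP-based luminescence (CellTiter-Glo) from a human lymphoblastoid line, 2500 cells/well, treated 24 hr at 37 C.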
Assay [13] in a line: Cell Viability - LYMP2-019 (AID 973).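 For activity change, negative = cytotoxicity: 0% = DMSO alone and full effect = 92 µM tetraoctylammonium bromide.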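 Note: cells exposed to compound for 24 h at 37 °C; nearly all actives have a fitted effect of over 55% in size.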 Note: potency is the fitted concentration of half-maximal effect. The following applies: LYMP2-019 lymphoblastoid cell line viability; series mostly up to 92.2 µM. The gist of the method:
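AC50 values come from Hill-equation modelling of qHTS concentration-response curves, where viability is measured as luciferase-based ATP luminescence in the lymphoblastoid line after 24 hr compound exposure in complete culture medium.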

Assay [14] in a line: Cell Viability - LYMP2-016 (AID 984). For activity change, negative = cytotoxicity: % is set by controls: 0 for no effect and ±100 for the full control effect.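 Note: cells exposed to compound for 24 hours at 37 °C; nearly all actives have a fitted effect of over 55% in size.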 Note: potency is the fitted concentration of half-maximal effect. The following applies: LYMP2-016 lymphoblastoid cell viability, qHTS; series mostly up to 92.2 µM. The gist of the method: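 Cells were seeded at 2500 per well and rested 5 hr before a 24 hr compound exposure at 37 C. Viability was then gauged as cellular ATP by luciferase luminescence, with AC50 values fitted to the Hill equation.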
Assay [15] can be described thus: Cell Viability - LYMP2-018 (AID 985).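 For activity change, negative = cytotoxicity: plate controls were DMSO only for no effect and tetraoctylammonium bromide at 92 µM for full effect.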 Note: nearly all actives have a fitted effect of over 50% in size. Note: potency is the fitted concentration of half-maximal effect. The following applies: LYMP2-018 lymphoblastoid cells, viability (qHTS); series mostly up to 92.2 µM. In a few lines:
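In this qHTS viability assay, cells are treated for 24 hr and cellular ATP is quantified by luciferase-based luminescence, with tetraoctylammonium bromide as positive control.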

Assay [16] addresses Tumor necrosis factor (Homo sapiens) (UniProt P01375). Nature of the assay: qHTS assay to identify small molecules that stimulate Tumor Necrosis Factor-alpha (TNF-alpha) secretion (AID 651757; active = well fitted curve in the direction sought with a large enough effect in the signal ratio; the % refers to the signal ratio; note: 0% is about no effect). Conditions: Human cells, HTRF 665/615 ratio; series mostly up to 92.2 µM. In a few lines:
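Using 3000 THP-1 cells per well, compounds and controls were applied for 17 hrs at 37 C. Detection followed with two labeled anti-TNF-alpha antibodies (cryptate donor, XL665 acceptor) for 3 hr at room temperature, measured by TR-FRET.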

Assay [17] in a line: Cell Viability - H-4-II-E (AID 543). Note: potency is the fitted concentration of half-maximal effect; nearly all actives have a fitted effect of over 35% in size. Conditions: H-4-II-E rat hepatoma viability; series mostly up to 92.2 µM. In a few lines: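 AC50 from Hill-modelled qHTS concentration-response curves. H-4-II-E rat hepatoma cells in complete medium, 40 hr exposure at 37 °C, viability by CellTiter-Glo ATP luminescence.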
Assay [18] can be described thus: Cellular Toxicity (caspase-3) HUV-EC-C (AID 656). The following applies: HUV-EC-C cells, caspase-3 activation (apoptosis), vehicle = 0, 100 µM tamoxifen = 100%; series mostly up to 92.2 µM. In a few lines:
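qHTS; HUV-EC-C, 1000 cells/well; 5 hr settle, 16 hr cmpd, 37°C; Caspase-Glo 3/7, 20 min RT; luminescence. Norm: DMSO = 0%, tamoxifen 100 uM = 100%. Hill-fit AC50.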

The nature of assay [19]: Cellular Toxicity (caspase-3) N2a (AID 665).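 Note: compound exposure lasted 16 h at 37 °C before readout.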 The following applies: N2a cells, luminescence, normalized: DMSO 0%, 10 µM staurosporine 100%; series mostly up to 92.2 µM. The gist of the method: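 Concentration-response qHTS: compound-induced caspase-3/7 luminescence in N2a cells (16 h, 37 °C), relative to DMSO and 10 uM staurosporine controls; AC50 obtained using the standard Hill equation.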

Assay [20] can be described thus: Cell Viability - LYMP1-003 - Assay at 24 hr (AID 963). Note: potency is the fitted concentration of half-maximal effect. The following applies: LYMP1-003 lymphoblastoid cell viability; series mostly up to 92.2 µM. In a few lines:
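The lymphoblastoid line was treated with titrated compounds for 24 hours, and viable cell number estimated from luciferase-based ATP luminescence.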

Sequence of Tumor necrosis factor (Homo sapiens) (P01375 whole entry, looked up): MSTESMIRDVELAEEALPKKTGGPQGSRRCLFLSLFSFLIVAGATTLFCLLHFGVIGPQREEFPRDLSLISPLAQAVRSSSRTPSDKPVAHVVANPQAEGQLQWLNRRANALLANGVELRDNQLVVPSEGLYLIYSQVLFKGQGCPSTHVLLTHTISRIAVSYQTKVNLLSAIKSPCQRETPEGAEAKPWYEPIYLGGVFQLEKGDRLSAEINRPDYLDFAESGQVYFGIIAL

On to `Cc1ccc2ccccc2c1C`, for which the Potency in assay [1] is over 92 µM.
As to `Clc1ccc(C(c2ccc(Cl)cc2)C(Cl)Cl)cc1`, the values for the Potency in [1] and in assay [8] were 45.4 µM (active) and 31.6 µM (active), respectively. Also, the activity change, negative = cytotoxicity was -102% (active) in assay [2] and -88.1% (active) in [4]. Also, the Potency result in assay [3], in [5], in assay [11], in assay [12], in [13] and in assay [14] was “inactive” in each case. The Potency entry in [15] and in assay [16] was “inactive” throughout. Also, the outcome in assay [6], in [7] and in [10] was inactive. Moreover, the caspase-3 activation in assay [9] is 127% (active).
With `[CH3][Hg][Cl]`, the Potency in assay [1] is 33.3 µM (active); in [2], 10 µM (active); in assay [3], 0.0316 µM (active); in assay [17], 5.01 µM (active); in assay [5] it was 6.31 µM (active); in assay [20] it was 50.1 µM (active). Further, the Potency in assay [11] is 5.01 µM (active); in assay [12], 3.16 µM (active); in [13], 5.01 µM (active); in [14], 3.98 µM (active); in assay [15] it was 3.16 µM (active). Moreover, the activity change, negative = cytotoxicity in assay [4] was -104% (active). In addition, the molecule was called inactive in assay [18], in assay [6], in assay [7] and in [19]. Besides, in [9], the caspase-3 activation is -9.46%. For the same molecule, the Potency result in assay [16] was “inactive”.
As to `[Cd+2].[Cl-].[Cl-]`, the Potency in assay [1] is 51.2 µM (active); in assay [17], 1.26 µM (active); in [4] it was 12.6 µM (active); in assay [12] it was 50.1 µM (active). Besides, the activity change, negative = cytotoxicity in assay [2] is -109% (active); in assay [3] it was -132% (active). Also, the molecule was called inactive in assay [18], in assay [6], in assay [7], in assay [19] and in assay [10]. In addition, the Potency result in assay [8], in [11], in assay [14], in assay [15] and in assay [16] was “inactive” throughout. The caspase-3 activation in assay [9] is 1.43%.
On to `O=[N+]([O-])C(Br)Br`, for which the Potency in assay [1] is over 92 µM; in [3], 31.6 µM (active); in assay [17], 31.6 µM (active); in assay [11], 25.1 µM (active); in assay [12] it was 10 µM (active); in assay [13], 10 µM (active). In addition, the Potency in assay [14] was 15.8 µM (active); in [15] it was 12.6 µM (active). In addition, the activity change, negative = cytotoxicity in assay [2] is -119% (active). Moreover, the Potency entry in assay [4], in assay [8], in assay [20] and in assay [16] was “inactive” in each case. The molecule was classed as inactive in [18], in assay [6], in assay [7], in assay [19] and in assay [10]. Besides, the caspase-3 activation in [9] is -9.23%.
